About 110 (0.13%) of roughly 84,000 compounds were called active. Shown is part of a subset that was picked to be rich in actives. Values without a mark were called inactive. Cut-off read from the data, not from the text of the source: active = inhibition above about 30% (passing the limit was not always enough); inactive = the rest.
system: MgrA (MarR family transcriptional regulator), Staphylococcus aureus Newman; assay: modulators of MgrA DNA binding – biochemical, S. aureus Newman, fluorescence polarization, primary screen (AID 602314); settings: hits give high values, concentration not given here;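 note: 0% = protein plus DNA without compound and 100% = DNA alone without protein; higher means less MgrA bound to DNA so lower polarization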

Question: How did the inhibition turn out when `Cn1cnnc1SCc1ccc(Cl)cc1` was run?
Answer: -1.45%

Question: For `CCCCn1c(SCC(=O)N(C(C)C)C(C)C)nc2c1c(=O)n(C)c(=O)n2C`, which inhibition is on record?
Answer: 0.4%

Question: Which inhibition does the source give for `O=C(c1ccc(F)cc1)c1c[nH]c(C(=O)NCc2ccc(F)cc2)c1` here?
Answer: -2.05%

Question: For `CCOc1ccc(NC(=O)c2cc(-c3ccc(OC)c(OC)c3)nc3ccccc23)c([N+](=O)[O-])c1`, which inhibition is on record?
Answer: -1.4%

Question: Which inhibition does the source give for `O=C(c1ccc(Br)cc1)c1cc2cc(Br)cc(Br)c2o1` here?
Answer: 1.1%

Question: How did the inhibition turn out when `CN(Cc1ccccc1)C(=O)c1cccc(-c2nnc(-c3ccccc3)o2)c1` was run?
Answer: 1.3%

Question: Which inhibition does the source give for `N#CC(=C1C(=O)c2ccccc2C1=O)c1nc2ccccc2[nH]1` here?
Answer: 59.7% (active)

Question: Which inhibition does the source give for `CCOC(=O)c1sc(NC(=O)c2sc3ccccc3c2Cl)nc1-c1ccccc1` here?
Answer: -3.1%

Question: For `COc1cccc(CC(=O)Nc2ccc(-c3csc(C)n3)cc2)c1`, which inhibition is on record?
Answer: -0.65%

Question: Which inhibition does the source give for `COc1cccc2c1NC(c1cccc(Cl)c1Cl)C1CC=CC21` (stereo unspecified) here?
Answer: -1.1%

Question: For `CCOc1cc2c(cc1/C=C(\C#N)c1ccc(C(F)(F)F)cc1)OCO2`, which inhibition is on record?
Answer: 1.15%

Question: Which inhibition does the source give for `O=c1[nH]c2ccccc2c(=O)n1NS(=O)(=O)c1ccc2ccccc2c1` here?
Answer: 1.35%

Question: `COC(=O)COc1ccccc1C#N` was tested. Which inhibition did it give?
Answer: 0.4%

Question: `O=c1oc(Nc2ccc(C(F)(F)F)cc2)nc2ccccc12` was tested. Which inhibition did it give?
Answer: 0.2%

Question: `c1ccc(NC2CCCCC2)cc1` was tested. Which inhibition did it give?
Answer: -1.2%

Question: With `CCCN(CCC)S(=O)(=O)c1cccc2c(N)cccc12` as the compound, how does the inhibition read?
Answer: -2.2%

Question: How did the inhibition turn out when `CCN(CC)C(=O)Cc1cc(OC)c(OC)cc1Br` was run?
Answer: 3.35%

Question: Which inhibition does the source give for `CC(C)(C)c1c[n+](-c2ccccc2)c2n1CCS2` here?
Answer: 0.1%

Question: `CC[n+]1c(C)n(-c2ccccc2)c2ccc(N)cc21` was tested. Which inhibition did it give?
Answer: 1.45%

Question: `CCN(CC)S(=O)(=O)c1cc2c3c(c1)c(C)cc(=O)n3CCC2` was tested. Which inhibition did it give?
Answer: 0.85%

Question: For `Cc1cccc(OCC(=O)N2CCc3ccccc32)c1`, which inhibition is on record?
Answer: 0.6%

Question: `O=C(Nc1cccc2ccccc12)NC1CC1` was tested. Which inhibition did it give?
Answer: 1.3%

Question: `CCc1cccc(CC)c1N1C(=O)CC(Sc2ccccc2N)C1=O` (stereo unspecified) was tested. Which inhibition did it give?
Answer: 1.1%

Question: `NC(=S)C1(c2ccc(Cl)cc2Cl)CC1` was tested. Which inhibition did it give?
Answer: -0.5%

Question: How did the inhibition turn out when `CSC(=Nc1ccccc1F)Nc1ccccc1F` was run?
Answer: -2.5%

Question: How did the inhibition turn out when `CN(C)C(=O)Cn1c(=O)n(S(=O)(=O)c2ccccc2)c2ccccc21` was run?
Answer: 7.3%

Question: For `N#CCc1ccc(OCc2ccc(Cl)c(Cl)c2)cc1`, which inhibition is on record?
Answer: -1.9%

Question: Which inhibition does the source give for `N=C1/C(=C/c2ccc(SCc3ccccc3)o2)C(=O)N=C2SC=CN12` here?
Answer: 1.55%

Question: For `COc1ccccc1N1C(=O)C(=Cc2ccco2)C(=O)N(c2ccccc2OC)C1=O`, which inhibition is on record?
Answer: 2.2%

Question: Which inhibition does the source give for `CCC(NC(=O)Nc1cc(C)cc(C)c1)c1c(-n2cccc2)sc2c1CCN(CC)C2` (stereo unspecified) here?
Answer: 1%

Question: How did the inhibition turn out when `Cc1cccc(CN2C(=O)CSc3nc(C)cc(C)c32)c1` was run?
Answer: -0.45%

Question: For `Cc1[nH]ncc1-c1ccccc1`, which inhibition is on record?
Answer: -1.4%

Question: `CC(C)c1ccc(NC(=O)CN2N=C(c3ccc(Cl)cc3)CCC2=O)cc1` was tested. Which inhibition did it give?
Answer: 0.65%

Question: With `O=C(O)C1=Cc2sc3c(c2CS1)CCCC3` as the compound, how does the inhibition read?
Answer: 72.7% (active)

Question: For `Cc1cc(C)cc(C(=O)OCC(=O)Nc2cccc(C(F)(F)F)c2)c1`, which inhibition is on record?
Answer: 3.35%

Question: How did the inhibition turn out when `CC1=C(C(=O)OCCOC(C)C)C(c2ccccc2OCc2ccccc2)NC(=O)N1` (stereo unspecified) was run?
Answer: -4.9%

Question: For `CC(C)=CC(=O)Nc1nc2ccc(C)cc2s1`, which inhibition is on record?
Answer: 5.35%

Question: `C=CCn1cnc2c(c1=O)c1nc3ccccc3nc1n2-c1cccc(Br)c1` was tested. Which inhibition did it give?
Answer: 2.4%

Question: Which inhibition does the source give for `CN(C)c1ncnc2nc[nH]c12` here?
Answer: 0.75%

Question: For `CN(C(=O)c1cc2nc(-c3ccco3)cc(C(F)(F)F)n2n1)c1ccc(OC(F)(F)F)cc1`, which inhibition is on record?
Answer: -0.95%

Question: `O=C(O)C1CCCCC1C(=O)Nc1ccc2[nH]c(=S)sc2c1` (stereo unspecified) was tested. Which inhibition did it give?
Answer: 6.3%

Question: For `c1ccc2c(c1)CCN2c1nc2ccccc2n2cnnc12`, which inhibition is on record?
Answer: 0.25%

Question: For `COc1cccc(C(=O)Nc2ccccc2Cl)c1`, which inhibition is on record?
Answer: -5.8%

Question: With `CS(=O)(=O)c1nc2ccccc2[nH]1` as the compound, how does the inhibition read?
Answer: -4.3%

Question: For `Nc1ccccc1C(=O)Nc1ccc(Cl)cc1`, which inhibition is on record?
Answer: -1.3%

Question: Which inhibition does the source give for `CC(NC(=S)Nc1ccc(S(N)(=O)=O)cc1)c1ccc2c(c1)OCO2` (stereo unspecified) here?
Answer: 0.45%

Question: Which inhibition does the source give for `Cc1cc(C)c(C(=O)N2CCCCC2C)c(C)c1` (stereo unspecified) here?
Answer: -0.7%

Question: `CC(=O)Nc1ccc(-c2nc(-c3ccccc3)c3cc(C)ccc3n2)cc1` was tested. Which inhibition did it give?
Answer: 0.5%

Question: For `COc1ccc(Cl)c2c1NC(c1ccncc1)C1CC=CC21` (stereo unspecified), which inhibition is on record?
Answer: 0%

Question: How did the inhibition turn out when `COC(=O)c1ccc(C2NN=C(c3ccccc3)S2)cc1` (stereo unspecified) was run?
Answer: 2.7%

Question: For `O=C(c1cc(-c2ccccc2)c(C(F)(F)F)s1)N1CCCC1`, which inhibition is on record?
Answer: -2.9%

Question: For `CCOc1ccc(CC(C(=O)O)C(=O)O)cc1`, which inhibition is on record?
Answer: 0.1%

Question: For `C=CCNC(=O)c1cc(-c2ccccc2O)on1`, which inhibition is on record?
Answer: 0.8%

Question: How did the inhibition turn out when `CCOC(=O)c1cccn1-c1ncc(C(F)(F)F)cc1Cl` was run?
Answer: -1.2%

Question: Which inhibition does the source give for `O=S(=O)(c1ccc(Br)s1)N1CCCC1` here?
Answer: 2.65%

Question: How did the inhibition turn out when `CC/C(=N\OC(=O)c1cccs1)c1ccc(-c2ccccc2F)cc1` was run?
Answer: 4.4%

Question: For `CCc1cccc(CC)c1N1C(=O)C(C)=C(C)C1=O`, which inhibition is on record?
Answer: -0.9%

Question: Which inhibition does the source give for `O=[N+]([O-])c1cc(C(F)(F)F)cc([N+](=O)[O-])c1Oc1ccc(Cl)cc1Cl` here?
Answer: 3.2%

Question: Which inhibition does the source give for `O=S(=O)(c1ccc(Cl)cc1)N1CCCN(Cc2ccc(Cl)cc2Cl)CC1` here?
Answer: 1%

Question: `O=C1CSC(=S)N1c1ccc(Oc2ccc(Cl)cc2)cc1` was tested. Which inhibition did it give?
Answer: -2.4%

Question: With `O=C(NC1CC1)C1C2C=CC3(O2)C1C(=O)N(C1CC1)C3C(=O)NC1CCCCC1` (stereo unspecified) as the compound, how does the inhibition read?
Answer: 0.25%

Question: How did the inhibition turn out when `N#CCCN(C1CCCCC1)S(=O)(=O)c1ccc(Br)cc1` was run?
Answer: -0.95%

Question: Which inhibition does the source give for `O=C(COc1ccc(C2Nc3cccc4cccc(c34)N2)cc1)Nc1ccccc1` here?
Answer: 1.95%

Question: Which inhibition does the source give for `Cc1c(CN2CCCCC2)c(O)n(CCO)c(=O)c1C#N` here?
Answer: -3.25%

Question: How did the inhibition turn out when `CCCCOc1ccc(C2=N/C(=C\c3cc(OC)c(OC)cc3OC)C(=O)O2)cc1` was run?
Answer: -1.1%

Question: With `COc1ccc(CC(NC(C)=O)C(=O)O)c(Cl)c1OC` (stereo unspecified) as the compound, how does the inhibition read?
Answer: -0.7%

Question: For `CC12CC[C@H](CC1=O)C2(C)C`, which inhibition is on record?
Answer: 0.7%

Question: `Cc1ccc(-c2nn(CCC(=O)NCCN3CCOCC3)c(=O)c3ccccc23)cc1` was tested. Which inhibition did it give?
Answer: 0.2%

Question: How did the inhibition turn out when `COc1ccc(CCN(Cc2cc3cc4c(cc3[nH]c2=O)OCO4)C(=O)c2ccncc2)cc1OC` was run?
Answer: 2.6%

Question: Which inhibition does the source give for `COC(=O)c1cccnc1NC(=S)NC(C)C` here?
Answer: 3.15%

Question: Which inhibition does the source give for `COc1ccccc1C=NC12CN3CN(CN(C3)C1)C2` here?
Answer: 2.95%

Question: `COc1ccc(NC(=O)Nc2ccc(N3CCOCC3)cc2)cc1` was tested. Which inhibition did it give?
Answer: -0.2%

Question: For `COc1ccc2[nH]c(=O)c(CN(Cc3ccc(C)cc3)C(C)=O)cc2c1`, which inhibition is on record?
Answer: 3.85%

Question: For `Cc1ccc2sc(-c3ccc(NC(=O)C(C)C)cc3)nc2c1`, which inhibition is on record?
Answer: -2.5%

Question: For `COCCn1c(N)cc(=O)[nH]c1=S`, which inhibition is on record?
Answer: 0.65%

Question: `CSc1ncc(Br)c(C(=O)O)n1` was tested. Which inhibition did it give?
Answer: -4.9%

Question: Which inhibition does the source give for `CCN1CCCc2cc(CN(CCN3CCOCC3)C(=S)Nc3c(C)cc(C)cc3C)ccc21` here?
Answer: 4.95%

Question: How did the inhibition turn out when `Cc1ccc(Nc2cc([Se]c3ccccc3)c(N)c3c2C(=O)c2ccccc2C3=O)cc1` was run?
Answer: -3.2%

Question: `Cc1nnc(SCc2ccc(C#N)cc2)s1` was tested. Which inhibition did it give?
Answer: 0.7%

Question: For `COC(=O)c1sc(-c2ccc(Cl)cc2)cc1NC(=O)c1ccc2nsnc2c1`, which inhibition is on record?
Answer: -0.8%

Question: `CC1CCCCN1C(=O)c1ccccc1F` (stereo unspecified) was tested. Which inhibition did it give?
Answer: -1.4%

Question: Which inhibition does the source give for `Cc1ccc(NC2SC(=O)NC2=O)cc1` (stereo unspecified) here?
Answer: 1.7%

Question: For `CCOC(=O)c1sc(NC(C)=O)c(C#N)c1C`, which inhibition is on record?
Answer: -2.1%

Question: `O=C(Nc1ccccc1-c1nc2ccccc2[nH]1)c1ccccc1Br` was tested. Which inhibition did it give?
Answer: -2.6%

Question: For `CSc1nsc(SCC(=O)OC2CC(C)CCC2C(C)C)n1` (stereo unspecified), which inhibition is on record?
Answer: 0.7%

Question: With `Cc1nc2onc(OCC(=O)OCc3ccccc3)c2c(C)c1C` as the compound, how does the inhibition read?
Answer: 0.6%

Question: For `COc1cc(C=Nc2ccc3[nH]c(=O)[nH]c3c2)ccc1OC(C)=O`, which inhibition is on record?
Answer: 0.05%

Question: For `S=C(Nc1ccc2[nH]ccc2c1)NC1CC2C=CC1C2` (stereo unspecified), which inhibition is on record?
Answer: -0.05%

Question: `Cn1c(SCC(=O)Nc2ccc(C(F)(F)F)cc2)nnc1-c1ccc2nonc2c1` was tested. Which inhibition did it give?
Answer: -0.1%

Question: With `COC(=O)C1=C(C)NC2=C(C(=O)CC(c3ccc(Cl)cc3)C2)C1c1ccc(OC(C)=O)c(OC)c1` (stereo unspecified) as the compound, how does the inhibition read?
Answer: -2.1%

Question: Which inhibition does the source give for `O=c1[nH]nc(-c2ccccc2)[nH]1` here?
Answer: -1.6%

Question: With `N=C1/C(=C\c2cccn2-c2ccc3ccccc3c2)C(=O)N=C2SC=NN12` as the compound, how does the inhibition read?
Answer: 4.5%

Question: For `O=C(N/N=C/C1CC=CCC1)c1ccccc1` (stereo unspecified), which inhibition is on record?
Answer: 2.3%

Question: How did the inhibition turn out when `CN(C(=O)CSc1nncc(=O)[nH]1)c1ccccc1` was run?
Answer: -1.65%

Question: Which inhibition does the source give for `Cc1cccc(NC(=O)c2cn(-c3ccccc3)nc2-c2cccnc2)c1` here?
Answer: -3%

Question: For `CCn1cc(S(=O)(=O)Nc2cc(C)on2)cn1`, which inhibition is on record?
Answer: -2.15%

Question: `CC(C)C(=O)N=C1SC2CS(=O)(=O)CC2N1CCc1ccccc1` (stereo unspecified) was tested. Which inhibition did it give?
Answer: 0.45%

Question: Which inhibition does the source give for `Cc1ccccc1Cn1nnc(-c2ccncc2)n1` here?
Answer: -3.5%

Question: For `CC(=O)Oc1ccc(OC(C)=O)c2c1C1C=CC2CC1`, which inhibition is on record?
Answer: -2.5%

Question: How did the inhibition turn out when `O=C1/C(=C\c2cccs2)SC(=S)N1CCCC(=O)N1CCCc2ccccc21` was run?
Answer: 2.75%

Question: `COc1ccccc1Nc1n[nH]c(=S)n1C(=O)c1cccs1` was tested. Which inhibition did it give?
Answer: 2.9%
